In experiment [1] the target is Tyrosine-protein kinase SYK (Homo sapiens) (UniProt P43405). Conditions: at 10 µM.
Experiment [2] deals with T1, Mitogen-activated protein kinase kinase kinase 7 (Homo sapiens) (UniProt O43318).
T1 sequence (whole entry): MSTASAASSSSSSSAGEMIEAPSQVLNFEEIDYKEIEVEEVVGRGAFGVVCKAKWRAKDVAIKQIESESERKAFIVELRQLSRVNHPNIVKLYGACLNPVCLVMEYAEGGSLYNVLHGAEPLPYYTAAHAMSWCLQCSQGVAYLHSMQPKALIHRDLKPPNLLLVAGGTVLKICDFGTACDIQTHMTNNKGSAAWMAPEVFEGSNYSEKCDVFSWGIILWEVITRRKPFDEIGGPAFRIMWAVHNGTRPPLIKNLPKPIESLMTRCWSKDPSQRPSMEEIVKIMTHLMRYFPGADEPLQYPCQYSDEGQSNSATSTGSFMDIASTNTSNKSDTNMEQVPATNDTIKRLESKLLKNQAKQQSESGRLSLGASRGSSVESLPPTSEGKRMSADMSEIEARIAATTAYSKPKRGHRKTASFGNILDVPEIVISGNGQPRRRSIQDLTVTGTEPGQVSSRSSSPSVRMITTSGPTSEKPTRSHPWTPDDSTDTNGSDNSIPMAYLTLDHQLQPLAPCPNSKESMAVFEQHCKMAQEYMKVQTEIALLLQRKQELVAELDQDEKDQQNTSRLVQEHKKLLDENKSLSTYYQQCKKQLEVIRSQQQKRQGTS
Conditions: at 1 µM.

Experiment [3] has as its target T1, Mitogen-activated protein kinase kinase kinase 7 (Homo sapiens). Conditions: at 10 µM.
Experiment [4] concerns the target T2, Serine/threonine-protein kinase TAO1 (Homo sapiens) (UniProt Q7L7X3).
T2 sequence (whole entry): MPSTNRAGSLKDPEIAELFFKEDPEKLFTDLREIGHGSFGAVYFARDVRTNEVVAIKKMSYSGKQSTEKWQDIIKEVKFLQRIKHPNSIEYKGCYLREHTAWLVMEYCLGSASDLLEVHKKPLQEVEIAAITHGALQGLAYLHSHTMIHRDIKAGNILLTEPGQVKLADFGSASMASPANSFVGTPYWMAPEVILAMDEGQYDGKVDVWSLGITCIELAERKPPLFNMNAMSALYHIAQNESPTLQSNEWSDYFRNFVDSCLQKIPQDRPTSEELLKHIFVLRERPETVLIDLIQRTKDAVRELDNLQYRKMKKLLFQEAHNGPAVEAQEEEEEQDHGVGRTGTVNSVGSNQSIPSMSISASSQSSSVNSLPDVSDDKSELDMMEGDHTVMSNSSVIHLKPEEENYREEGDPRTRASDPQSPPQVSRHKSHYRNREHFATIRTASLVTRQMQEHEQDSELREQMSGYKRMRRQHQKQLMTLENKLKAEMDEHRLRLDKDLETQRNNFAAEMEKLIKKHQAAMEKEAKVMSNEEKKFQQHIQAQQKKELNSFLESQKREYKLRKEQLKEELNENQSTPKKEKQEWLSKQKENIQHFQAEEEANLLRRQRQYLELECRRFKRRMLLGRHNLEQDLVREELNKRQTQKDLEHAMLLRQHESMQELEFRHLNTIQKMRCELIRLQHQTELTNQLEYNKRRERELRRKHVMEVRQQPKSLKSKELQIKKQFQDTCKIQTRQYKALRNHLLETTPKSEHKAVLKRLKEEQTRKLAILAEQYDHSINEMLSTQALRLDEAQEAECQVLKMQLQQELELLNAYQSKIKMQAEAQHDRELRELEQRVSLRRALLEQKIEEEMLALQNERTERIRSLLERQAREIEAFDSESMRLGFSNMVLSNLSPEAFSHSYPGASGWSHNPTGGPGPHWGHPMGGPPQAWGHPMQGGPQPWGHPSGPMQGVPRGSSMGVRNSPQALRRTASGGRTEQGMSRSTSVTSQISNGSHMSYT
The conditions noted are these: at 1 µM.

The target in experiment [5] is T2, Serine/threonine-protein kinase TAO1 (Homo sapiens). The conditions noted are these: at 10 µM.
Experiment [6] addresses T3, Serine/threonine-protein kinase TAO3 (Homo sapiens) (UniProt Q9H2K8).
T3 sequence (whole entry): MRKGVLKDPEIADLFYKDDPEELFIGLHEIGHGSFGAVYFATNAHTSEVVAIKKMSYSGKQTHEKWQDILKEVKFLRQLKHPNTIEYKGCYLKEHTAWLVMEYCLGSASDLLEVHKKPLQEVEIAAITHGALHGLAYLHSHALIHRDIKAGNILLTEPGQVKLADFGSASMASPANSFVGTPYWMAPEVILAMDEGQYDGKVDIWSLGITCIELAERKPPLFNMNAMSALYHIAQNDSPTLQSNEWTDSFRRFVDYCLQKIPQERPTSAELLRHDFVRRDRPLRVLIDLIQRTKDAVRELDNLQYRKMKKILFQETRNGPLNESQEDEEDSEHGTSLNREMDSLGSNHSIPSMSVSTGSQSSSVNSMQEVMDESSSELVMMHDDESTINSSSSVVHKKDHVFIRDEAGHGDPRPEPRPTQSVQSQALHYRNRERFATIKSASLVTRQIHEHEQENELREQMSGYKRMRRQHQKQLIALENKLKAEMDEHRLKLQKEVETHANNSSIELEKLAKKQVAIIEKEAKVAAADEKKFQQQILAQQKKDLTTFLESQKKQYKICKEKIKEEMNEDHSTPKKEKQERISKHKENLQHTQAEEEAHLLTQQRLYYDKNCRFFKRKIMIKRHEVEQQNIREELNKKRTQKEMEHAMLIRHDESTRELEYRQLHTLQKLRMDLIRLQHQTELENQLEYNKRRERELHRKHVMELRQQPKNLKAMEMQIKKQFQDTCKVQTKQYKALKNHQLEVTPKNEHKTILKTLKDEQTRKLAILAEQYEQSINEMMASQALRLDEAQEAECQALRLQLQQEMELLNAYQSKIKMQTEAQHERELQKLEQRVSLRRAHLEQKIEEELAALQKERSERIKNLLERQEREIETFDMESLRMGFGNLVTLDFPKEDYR
The conditions noted are these: at 1 µM.

In experiment [7] the target is T3, Serine/threonine-protein kinase TAO3 (Homo sapiens). Conditions: at 10 µM.
Experiment [8] has as its target T4, Serine/threonine-protein kinase TBK1 (Homo sapiens) (UniProt Q9UHD2).
T4 sequence (whole entry): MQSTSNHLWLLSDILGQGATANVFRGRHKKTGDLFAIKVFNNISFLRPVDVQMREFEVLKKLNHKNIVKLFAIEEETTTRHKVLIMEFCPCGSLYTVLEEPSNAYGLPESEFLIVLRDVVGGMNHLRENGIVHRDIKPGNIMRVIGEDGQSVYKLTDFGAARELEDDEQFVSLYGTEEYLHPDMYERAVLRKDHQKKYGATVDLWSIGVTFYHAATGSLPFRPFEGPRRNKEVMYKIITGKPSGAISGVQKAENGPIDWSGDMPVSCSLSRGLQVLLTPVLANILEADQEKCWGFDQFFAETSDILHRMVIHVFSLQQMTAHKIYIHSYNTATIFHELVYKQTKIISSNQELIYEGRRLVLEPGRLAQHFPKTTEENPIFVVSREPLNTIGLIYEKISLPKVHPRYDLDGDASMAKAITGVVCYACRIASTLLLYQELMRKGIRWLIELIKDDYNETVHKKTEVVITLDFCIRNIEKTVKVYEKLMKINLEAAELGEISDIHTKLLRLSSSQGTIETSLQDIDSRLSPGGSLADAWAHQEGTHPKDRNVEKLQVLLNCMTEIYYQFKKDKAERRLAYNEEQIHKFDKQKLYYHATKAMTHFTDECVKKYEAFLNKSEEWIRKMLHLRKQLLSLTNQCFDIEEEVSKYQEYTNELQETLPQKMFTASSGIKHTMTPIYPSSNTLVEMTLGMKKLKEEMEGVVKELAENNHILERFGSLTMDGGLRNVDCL
The conditions noted are these: at 1 µM.

Experiment [9] concerns the target T4, Serine/threonine-protein kinase TBK1 (Homo sapiens). The conditions noted are these: at 10 µM.
Experiment [10] concerns the target T5, Inhibitor of nuclear factor kappa-B kinase subunit alpha (Homo sapiens) (UniProt O15111).
T5 sequence (whole entry): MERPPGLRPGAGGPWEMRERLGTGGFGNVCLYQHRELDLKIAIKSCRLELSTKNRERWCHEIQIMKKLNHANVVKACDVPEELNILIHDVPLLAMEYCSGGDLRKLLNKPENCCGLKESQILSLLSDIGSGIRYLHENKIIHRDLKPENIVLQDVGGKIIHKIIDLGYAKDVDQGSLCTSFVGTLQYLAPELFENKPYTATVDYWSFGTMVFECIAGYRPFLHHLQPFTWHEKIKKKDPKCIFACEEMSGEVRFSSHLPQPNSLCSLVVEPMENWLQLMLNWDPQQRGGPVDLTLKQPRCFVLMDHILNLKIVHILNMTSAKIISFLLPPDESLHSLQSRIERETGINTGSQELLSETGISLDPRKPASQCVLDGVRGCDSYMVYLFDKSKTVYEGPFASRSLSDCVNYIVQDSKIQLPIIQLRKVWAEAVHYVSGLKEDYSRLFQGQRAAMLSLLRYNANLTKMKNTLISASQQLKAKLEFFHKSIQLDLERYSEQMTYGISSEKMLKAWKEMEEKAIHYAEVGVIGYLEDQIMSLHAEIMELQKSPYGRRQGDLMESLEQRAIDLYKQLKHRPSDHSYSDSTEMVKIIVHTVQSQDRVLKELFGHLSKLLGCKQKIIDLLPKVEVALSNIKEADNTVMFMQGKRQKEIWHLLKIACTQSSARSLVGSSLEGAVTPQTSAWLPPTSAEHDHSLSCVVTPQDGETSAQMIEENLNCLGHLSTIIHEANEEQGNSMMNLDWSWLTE
The conditions noted are these: at 1 µM.

The target of experiment [11] is T5, Inhibitor of nuclear factor kappa-B kinase subunit alpha (Homo sapiens). The conditions noted are these: at 10 µM.
Experiment [12] concerns the target Insulin receptor (Homo sapiens) (UniProt P06213). Conditions: at 1 µM.

Sequence of Insulin receptor (Homo sapiens) (P06213 28-758 limits assumed): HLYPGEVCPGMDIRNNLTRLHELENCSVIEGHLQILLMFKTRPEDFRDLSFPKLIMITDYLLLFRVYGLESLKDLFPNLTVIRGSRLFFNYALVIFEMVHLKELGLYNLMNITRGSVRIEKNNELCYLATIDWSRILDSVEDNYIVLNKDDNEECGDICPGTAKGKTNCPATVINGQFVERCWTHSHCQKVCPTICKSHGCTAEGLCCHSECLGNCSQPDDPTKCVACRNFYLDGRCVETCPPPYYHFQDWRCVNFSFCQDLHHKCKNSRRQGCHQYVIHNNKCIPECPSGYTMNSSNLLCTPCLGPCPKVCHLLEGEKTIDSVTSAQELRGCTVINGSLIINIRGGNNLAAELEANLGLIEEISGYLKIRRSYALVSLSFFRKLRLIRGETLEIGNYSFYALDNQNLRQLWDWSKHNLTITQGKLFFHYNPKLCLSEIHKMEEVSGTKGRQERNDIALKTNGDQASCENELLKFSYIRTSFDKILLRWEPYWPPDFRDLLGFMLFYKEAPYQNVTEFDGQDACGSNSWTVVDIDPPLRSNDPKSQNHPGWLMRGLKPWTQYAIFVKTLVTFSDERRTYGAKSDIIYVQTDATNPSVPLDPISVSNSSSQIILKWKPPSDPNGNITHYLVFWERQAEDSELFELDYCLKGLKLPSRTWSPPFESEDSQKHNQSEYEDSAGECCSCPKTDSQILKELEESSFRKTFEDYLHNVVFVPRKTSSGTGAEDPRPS
Sequence of Insulin receptor (Homo sapiens) (P06213 763-1382 limits assumed): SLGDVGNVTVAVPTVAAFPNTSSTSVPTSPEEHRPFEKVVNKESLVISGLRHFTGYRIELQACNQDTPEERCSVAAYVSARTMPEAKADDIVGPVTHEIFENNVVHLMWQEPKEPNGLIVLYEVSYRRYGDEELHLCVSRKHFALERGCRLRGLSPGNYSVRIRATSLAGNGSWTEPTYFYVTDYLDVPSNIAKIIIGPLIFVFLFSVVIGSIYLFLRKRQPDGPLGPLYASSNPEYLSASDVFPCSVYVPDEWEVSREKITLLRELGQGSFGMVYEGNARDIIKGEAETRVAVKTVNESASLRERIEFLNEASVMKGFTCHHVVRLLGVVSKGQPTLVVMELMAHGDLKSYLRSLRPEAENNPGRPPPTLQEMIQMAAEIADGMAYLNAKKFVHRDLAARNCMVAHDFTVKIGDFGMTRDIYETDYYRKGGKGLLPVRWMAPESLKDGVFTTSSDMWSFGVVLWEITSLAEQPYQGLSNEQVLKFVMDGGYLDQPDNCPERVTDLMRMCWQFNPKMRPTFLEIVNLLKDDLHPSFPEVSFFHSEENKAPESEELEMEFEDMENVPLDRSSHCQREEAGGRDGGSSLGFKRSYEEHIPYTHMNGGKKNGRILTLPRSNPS

With `NCCNc1ncc(C(N)=O)c(Nc2cccc(C(F)(F)F)c2)n1`, the residual activity in [1] was found to be 0%; in experiment [2], 78%; in experiment [3], 25%; in [4], 78%; in experiment [5], 28%; in [6] it was 73%. For the same molecule, the residual activity worked out at 32% in [7]; 79% in experiment [8]; 54% in experiment [9]; 104% in experiment [10]; 66% in experiment [11]; 115% in [12].

The values are drawn from ChEMBL document CHEMBL2218924, “A broad activity screen in support of a chemogenomic map for kinase signalling research and drug discovery” (Biochem J, 2013).
